# Results as given in PubChem BioAssay.
# The source made the active and inactive calls. Unless noted, no rule for the calls is given here.
# Columns and labels:
# [1] = compounds binding Alexa647 anti-His antibody – biochemical, small-molecule microarray, 635 nm fluorescence, artefact control for SMM control protein annotation, primary screen (AID 1128); details: higher = more signal;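 also: score merges feature fluorescence with signal-to-noise for each printed compound spot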
# [2] = system: Human papillomavirus type 1a E7 protein (residues 1-88); assay: HPV1a E7 small-molecule binders, primary screen, biochemical, small-molecule microarray, residues 1-88, 635 nm (AID 1129); details: small-molecule microarray binding, fluorescence 635 nm; higher = more signal
# [3] = molecular target: Focal adhesion kinase 1 (Homo sapiens) (UniProt Q05397); assay: PTK2 protein binding on printed compound slides – biochemical, small-molecule microarray, 635/667 nm fluorescence, BSA, DTT, primary screen (AID 1130); details: 635 nm fluorescence, higher = more signal;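 also: composite of spot emission at 667 nm and signal to noise over triplicate slides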
# Sequence of Focal adhesion kinase 1 (Homo sapiens) (Q05397 whole entry, looked up): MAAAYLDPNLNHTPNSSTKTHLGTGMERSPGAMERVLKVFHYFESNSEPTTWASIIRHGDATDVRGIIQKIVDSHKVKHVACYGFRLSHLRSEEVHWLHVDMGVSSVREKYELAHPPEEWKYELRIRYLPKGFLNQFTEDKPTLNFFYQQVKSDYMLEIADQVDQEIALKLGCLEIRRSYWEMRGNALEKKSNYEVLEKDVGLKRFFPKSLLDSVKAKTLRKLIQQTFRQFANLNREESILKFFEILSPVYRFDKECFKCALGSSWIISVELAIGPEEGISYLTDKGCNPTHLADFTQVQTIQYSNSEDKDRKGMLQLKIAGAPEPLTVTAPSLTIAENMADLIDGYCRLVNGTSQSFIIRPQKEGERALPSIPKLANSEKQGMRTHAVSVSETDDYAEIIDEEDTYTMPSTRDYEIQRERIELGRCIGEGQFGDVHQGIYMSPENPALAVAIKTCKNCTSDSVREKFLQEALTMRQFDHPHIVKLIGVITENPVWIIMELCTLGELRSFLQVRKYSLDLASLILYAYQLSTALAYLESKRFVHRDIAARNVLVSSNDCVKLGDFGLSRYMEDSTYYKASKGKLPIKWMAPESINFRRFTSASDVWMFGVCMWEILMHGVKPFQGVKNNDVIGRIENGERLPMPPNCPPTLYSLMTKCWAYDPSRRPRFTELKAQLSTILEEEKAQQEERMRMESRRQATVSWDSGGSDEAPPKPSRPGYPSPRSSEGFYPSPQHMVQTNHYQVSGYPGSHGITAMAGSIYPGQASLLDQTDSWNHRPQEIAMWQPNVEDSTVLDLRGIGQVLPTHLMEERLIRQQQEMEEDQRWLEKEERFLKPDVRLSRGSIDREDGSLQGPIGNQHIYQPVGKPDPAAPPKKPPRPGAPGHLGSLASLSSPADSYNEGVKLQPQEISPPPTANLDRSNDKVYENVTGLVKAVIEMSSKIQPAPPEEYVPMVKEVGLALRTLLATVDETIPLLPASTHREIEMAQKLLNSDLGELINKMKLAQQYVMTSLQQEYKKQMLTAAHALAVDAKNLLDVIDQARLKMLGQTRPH
# [4] = system: Fibrinogen (Alexa647-labelled); assay: Alexa647-fibrinogen binding to printed small molecules – biochemical, small-molecule microarray, 635/667 nm fluorescence, artefact control for SMM control-protein annotation, profiling panel (AID 1131); details: fibrinogen-A647 binding fluorescence, higher = more signal;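 also: z-score merges 667 nm fluorescence with per-spot signal-to-noise over triplicate slides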
# [5] = molecular target: Follistatin (Homo sapiens) (UniProt P19883); assay: FST protein binding to printed compounds – biochemical, small-molecule microarray, 635/667 nm fluorescence, primary screen (AID 1132); details: 635 nm fluorescence, higher = more signal
# Sequence of Follistatin (Homo sapiens) (P19883 whole entry, looked up): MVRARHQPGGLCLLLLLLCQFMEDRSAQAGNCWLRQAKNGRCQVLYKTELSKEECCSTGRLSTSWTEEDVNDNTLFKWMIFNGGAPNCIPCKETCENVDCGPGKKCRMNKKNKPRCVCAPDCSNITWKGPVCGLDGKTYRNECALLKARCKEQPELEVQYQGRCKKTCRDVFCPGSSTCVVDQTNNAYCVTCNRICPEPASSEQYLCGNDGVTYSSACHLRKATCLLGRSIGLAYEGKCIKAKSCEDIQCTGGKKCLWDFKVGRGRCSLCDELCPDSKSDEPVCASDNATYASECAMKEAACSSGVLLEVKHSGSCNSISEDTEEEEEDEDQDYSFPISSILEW
# [6] = molecular target: Fibroblast growth factor 2 (Homo sapiens) (UniProt P09038); assay: basic fibroblast growth factor binding to printed compounds – biochemical, small-molecule microarray, 635/667 nm fluorescence, primary screen (AID 1133); details: FGF2, fluorescence 635/667, higher = more signal
# Sequence of Fibroblast growth factor 2 (Homo sapiens) (P09038 whole entry, looked up): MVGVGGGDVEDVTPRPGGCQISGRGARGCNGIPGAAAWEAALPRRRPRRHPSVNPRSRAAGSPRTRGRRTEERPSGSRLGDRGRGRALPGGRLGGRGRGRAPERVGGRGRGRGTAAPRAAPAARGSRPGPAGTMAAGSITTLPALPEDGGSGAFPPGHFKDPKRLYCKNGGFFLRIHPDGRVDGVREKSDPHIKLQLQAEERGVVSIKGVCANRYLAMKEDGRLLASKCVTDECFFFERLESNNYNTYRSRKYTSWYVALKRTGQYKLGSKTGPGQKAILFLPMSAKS
# [7] = JC-1 mitochondrial potential readout, lung cancer cells – cell-based, A549, JC-1 fluorescence, basal, 24 h, 100 nL, profiling panel (AID 1138); details: higher = more signal;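 also: A549 lung adenocarcinoma cells under basal conditions with no added stimulus; test concentration not given here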
# Lefty1 = Lefty1 protein binding to printed compounds – biochemical, small-molecule microarray, 635/667 nm fluorescence, primary screen (AID 1139); details: fluorescence 635/667, higher = more signal
# [8] = system: wheat germ agglutinin (Triticum aestivum), Alexa647-labelled; assay: Alexa647-WGA lectin binding to printed small molecules – biochemical, small-molecule microarray, 635/667 nm fluorescence, artefact control for SMM control-protein annotation, profiling panel (AID 1140); details: WGA-A647 binding, 635 nm fluorescence, higher = more signal;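 also: score merges 667 nm feature emission with signal to noise over triplicate slides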
# [9] = molecular target: Luciferin 4-monooxygenase (Photinus pyralis) (UniProt P08659); assay: inhibition of purified Photinus pyralis luciferase – biochemical, luminescence, purified enzyme, 2006 set, primary screen (AID 1141); details: purified firefly luciferase, SteadyGlo luminescence, 30 min; higher = more signal, called active from +8 up or from −8 down;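 also: cell-free assay with purified firefly luciferase at 100 ng per well in PBS; test concentration not given here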
# Sequence of Luciferin 4-monooxygenase (Photinus pyralis) (P08659 whole entry, looked up): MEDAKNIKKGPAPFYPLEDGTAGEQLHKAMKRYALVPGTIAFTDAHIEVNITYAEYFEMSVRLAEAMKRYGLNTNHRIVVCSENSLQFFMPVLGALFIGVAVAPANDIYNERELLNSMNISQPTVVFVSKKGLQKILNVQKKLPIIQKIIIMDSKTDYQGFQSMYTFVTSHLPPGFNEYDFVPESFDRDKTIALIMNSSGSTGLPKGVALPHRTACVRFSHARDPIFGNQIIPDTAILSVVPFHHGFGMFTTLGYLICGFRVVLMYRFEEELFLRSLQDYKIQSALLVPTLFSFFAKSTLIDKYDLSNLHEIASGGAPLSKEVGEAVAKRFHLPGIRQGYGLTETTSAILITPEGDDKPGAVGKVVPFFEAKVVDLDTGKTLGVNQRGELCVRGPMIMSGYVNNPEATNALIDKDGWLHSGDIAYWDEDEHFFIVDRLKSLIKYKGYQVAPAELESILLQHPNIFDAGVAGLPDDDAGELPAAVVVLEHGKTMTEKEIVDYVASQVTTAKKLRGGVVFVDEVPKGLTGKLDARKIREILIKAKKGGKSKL
# [10] = system: Wnt5a (protein binding on small-molecule microarray); assay: small molecules binding Wnt5a protein – biophysical, small-molecule microarray, 635/667 nm fluorescence, primary screen (AID 1142); details: 635 nm fluorescence, higher = more signal;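 also: fluorescence read at 667 nm with signal to noise per printed feature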
# [11] = ATP-based viability of Huh7 replicon cells – cell-based, CellTiter-Glo luminescence, basal, 48 h, cytotoxicity control for HCV replication inhibitor project, primary screen (AID 1143); details: higher = more signal, called active from +8 up or from −8 down;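 also: Huh7 hepatoma cells carrying a hepatitis C replication reporter with no stimulus; test concentration not given here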
# [12] = Pseudomonas biofilm growth suppression – PAO1 strain, BacTiter-Glo luminescence, LB-PBS, primary screen (AID 1144); details: P. aeruginosa PAO1 biofilm, 12 h, higher = more signal
# [13] = basal CRE-LacZ reporter activity in PC12 – cell-based, unstimulated, primary screen (AID 1145); details: no forskolin, luminescence, 4.5 h, higher = more signal, called active from +8 up or from −8 down
# [14] = forskolin-driven CRE-LacZ activity in PC12 – cell-based, CRE-LacZ reporter, forskolin-stimulated, primary screen (AID 1146); details: luminescence, 4.5 h, higher = more signal, called active from +8 up or from −8 down;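 also: PC12 cells with 6xCRE LacZ reporter stimulated by forskolin 10 µM; beta-galactosidase reporter signal reflecting CREB driven transcription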
# [15] = molecular target: Streptavidin (Streptomyces avidinii) (UniProt P22629); assay: compounds binding control protein streptavidin – biophysical, small-molecule microarray, 635/667 nm fluorescence, artefact control for SMM compound annotation, primary screen (AID 1147); details: higher = more signal;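 also: signal reflects streptavidin binding to arrayed compounds as a control protein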
# Sequence of Streptavidin (Streptomyces avidinii) (P22629 whole entry, looked up): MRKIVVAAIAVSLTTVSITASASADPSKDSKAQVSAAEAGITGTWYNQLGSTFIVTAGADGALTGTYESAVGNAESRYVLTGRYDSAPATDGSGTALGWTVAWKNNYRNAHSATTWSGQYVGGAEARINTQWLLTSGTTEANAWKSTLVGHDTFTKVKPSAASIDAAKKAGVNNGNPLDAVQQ
# [16] = probe aInhba binding on compound microarray – biochemical, small-molecule microarray, 635/667 nm fluorescence, primary screen (AID 1148); details: higher = more signal;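 also: score merges 667nm spot fluorescence with signal-to-noise for antibody binding to printed compounds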
# Torsin-1A (Homo sapiens) [17] = molecular target: Torsin-1A (Homo sapiens) (UniProt O14656); assay: TOR1A wild-type binding on microarray – cell lysate, small-molecule microarray, lysate, 635/667 nm, primary screen (AID 1149); details: COS7 hTOR1A-WT lysate, 635 nm fluorescence, higher = more signal
# Sequence of Torsin-1A (Homo sapiens) (O14656 whole entry, looked up): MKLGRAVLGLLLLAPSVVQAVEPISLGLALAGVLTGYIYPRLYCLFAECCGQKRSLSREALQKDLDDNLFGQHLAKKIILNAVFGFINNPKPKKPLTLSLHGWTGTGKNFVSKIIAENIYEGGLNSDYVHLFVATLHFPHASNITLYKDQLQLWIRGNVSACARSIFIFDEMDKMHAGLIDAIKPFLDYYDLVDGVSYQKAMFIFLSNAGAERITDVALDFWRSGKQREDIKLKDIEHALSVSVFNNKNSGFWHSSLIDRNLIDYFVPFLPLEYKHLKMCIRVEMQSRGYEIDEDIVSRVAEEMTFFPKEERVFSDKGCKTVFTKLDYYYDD
# Torsin-1A (Homo sapiens) [18] = molecular target: Torsin-1A (Homo sapiens) (UniProt O14656); assay: torsin A mutant lysate binding on microarrays – cell lysate, small-molecule microarray, COS7 lysate, 635/667 nm fluorescence, primary screen (AID 1150); details: COS7 hTOR1A mutant lysate, 635 nm fluorescence, higher = more signal;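 also: score pools 667 nm emission and signal to noise measuring lysate protein binding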
# [19] = system: Sonic hedgehog protein (Shh); assay: Sonic hedgehog microarray binding compounds – biochemical, small-molecule microarray, 635/667 nm fluorescence, primary screen (AID 1151); details: 635 nm fluorescence, higher = more signal;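 also: Shh protein binding to compounds spotted on small-molecule microarray slides; score combines spot fluorescence intensity with signal-to-noise across triplicate slides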
SMILES,composite z-score [1],composite z-score [2],composite z-score [3],composite z-score [4],composite z-score [5],composite z-score [6],z-score [7],composite z-score (Lefty1),composite z-score [8],z-score [9],composite z-score [10],z-score [11],z-score [12],z-score [13],z-score [14],composite z-score [15],composite z-score [16],composite z-score (Torsin-1A (Homo sapiens) [17]),composite z-score (Torsin-1A (Homo sapiens) [18]),composite z-score [19]
CCOC(=O)C[C@H]1[C@H](OC(=O)Cc2ccc3c(c2)OCO3)[C@@H](NC(=O)c2ccccc2)c2cc(OCCCO)ccc2N1C(=O)c1ccc2ccccc2n1,0.0936,0.445,-0.0584,0.204,0.166,0.77,0.925,0.447,0.473,-1.43 (inactive),-0.112,-0.629 (inactive),0.581 (inactive),11 (active),-0.981 (inactive),0.965,-0.0418,0.0426,1.19,0.844
C=CCC(OC(C)=O)[C@@H]1[C@@H](N(Cc2ccc(-c3cccc(C(F)(F)F)c3)o2)C(=O)c2cccc3ccccc23)c2cc(OCCCO)ccc2N1C(=O)c1ccc(-c2ccccc2)cc1 (stereo not given in full),0.955,-0.661,-0.438,-0.739,0.999,0.598,-0.328,0.641,-0.643,0.23 (inactive),0.0391,-1.63 (inactive),0.595 (inactive),-0.272 (inactive),-0.262 (inactive),0.0133,-0.0112,0.1,-0.138,1.06
CCCC=C(CCC)[C@@H](NS(=O)(=O)CC)c1ccccc1,0.365,1.18,0.655,0.976,0.322,0.152,-1.72,-0.346,0.265,2.1 (inactive),0.356,-2.11 (inactive),0.932 (inactive),0.59 (inactive),1.16 (inactive),1.08,0.279,0.252,0.0756,-0.324
C[C@@H]1ON(c2ccccc2)[C@H](c2ccccc2)[C@H]1C(=O)N1C(=O)OC[C@H]1Cc1ccccc1,0.39,0.569,0.507,-0.178,0.586,0.375,2.24,0.675,0.237,0.549 (inactive),-0.0187,-1.04 (inactive),-0.516 (inactive),0.951 (inactive),0.053 (inactive),1.9,-0.0538,0.242,-0.0355,0.637
CC1CC/C=C\[C@H]2OC34C=CCN(c5ccc(Cl)cc5)C(=O)[C@H]3N(C(CO)C(C)C)C(=O)[C@]4(C)C2C(=O)O1 (stereo not given in full),0.776,-0.512,-0.432,-0.787,-0.648,-0.87,0.34,-0.626,-0.281,-0.391 (inactive),-0.293,0.24 (inactive),0.971 (inactive),0.199 (inactive),-0.27 (inactive),-1.17,-0.128,1.3,1.45,0.14
COC(=O)[C@@]1(Cc2ccc(F)cc2)[C@H]2c3cc(C(=O)N4CCCC4)n(Cc4ccccc4)c3C[C@H]2CN1C(=O)c1ccccc1,1.66,0.923,1.08,0.805,0.724,-0.481,-1.23,-0.0042,0.768,2.22 (inactive),0.379,-3.69 (inactive),0.195 (inactive),-0.368 (inactive),0.339 (inactive),1.38,-0.0413,0.0257,0.72,-0.447
CCOC(=O)C[C@H]1[C@H](OC(=O)Cc2ccc3c(c2)OCO3)[C@@H](NC(=O)c2ccccc2)c2cc(OCCCO)ccc2N1C(=O)c1ccccc1,-0.226,0.669,-0.061,0.731,0.392,0.383,0.673,0.557,1.25,-0.207 (inactive),-0.0373,-0.363 (inactive),-0.669 (inactive),0.512 (inactive),0.484 (inactive),0.243,-0.128,0.0229,0.403,0.85
COc1ccc(C#Cc2ccc3c(c2)[C@]2(C(=O)N3)[C@H](C(=O)O)[C@H]3C(=O)O[C@H](c4ccccc4)[C@H](c4ccccc4)N3[C@@H]2c2ccc(OCCO)cc2)cc1,2.61,1.19,0.681,0.836,0.714,0.56,-2.47,0.128,1.18,-5.18 (inactive),0.356,-0.969 (inactive),-0.859 (inactive),0.272 (inactive),0.408 (inactive),1.59,0.399,-0.0331,0.739,1.3
COCCOC(=O)N1C(=O)[C@@]2(c3cc(C#CC4(O)CCCCCC4)ccc31)[C@H](C(=O)N1CCc3cc(OC)c(OC)cc3C1)[C@H]1C(=O)O[C@H](c3ccccc3)[C@H](c3ccccc3)N1[C@@H]2c1ccccc1OCCO,1.07,1.17,0.32,0.608,1.36,1.48,-0.651,1.28,0.859,-1.72 (inactive),0.855,-2.18 (inactive),1.66 (inactive),0.0736 (inactive),3.93 (inactive),0.149,0.448,0.0869,0.326,1.29
CCOC(=O)C[C@H]1[C@H](OC(=O)c2cc3ccccc3oc2=O)[C@@H](NC(=O)c2ccc3ccccc3n2)c2cc(OCCCO)ccc2N1C(=O)c1ccc2ccccc2n1,0.81,0.784,0.114,0.541,0.99,0.818,1.1,1.44,0.131,-0.204 (inactive),0.27,-0.529 (inactive),0.954 (inactive),11.8 (active),-1.72 (inactive),0.617,0.539,0.916,0.378,1.46
